The text below walks through data of PubChem BioAssay AID1903 (Southern Research Specialized Biocontainment Screening …, 2009).

Among all 310,000 compounds or so, about 1,200 (0.39%) were called active. These entries were drawn from the full list. Results with a measured potency or affinity are listed apart. A number with no mark means an inactive call. The rule behind the calls is not given here.

Chain of Large T antigen (Simian virus 40) (P03070 whole entry, looked up): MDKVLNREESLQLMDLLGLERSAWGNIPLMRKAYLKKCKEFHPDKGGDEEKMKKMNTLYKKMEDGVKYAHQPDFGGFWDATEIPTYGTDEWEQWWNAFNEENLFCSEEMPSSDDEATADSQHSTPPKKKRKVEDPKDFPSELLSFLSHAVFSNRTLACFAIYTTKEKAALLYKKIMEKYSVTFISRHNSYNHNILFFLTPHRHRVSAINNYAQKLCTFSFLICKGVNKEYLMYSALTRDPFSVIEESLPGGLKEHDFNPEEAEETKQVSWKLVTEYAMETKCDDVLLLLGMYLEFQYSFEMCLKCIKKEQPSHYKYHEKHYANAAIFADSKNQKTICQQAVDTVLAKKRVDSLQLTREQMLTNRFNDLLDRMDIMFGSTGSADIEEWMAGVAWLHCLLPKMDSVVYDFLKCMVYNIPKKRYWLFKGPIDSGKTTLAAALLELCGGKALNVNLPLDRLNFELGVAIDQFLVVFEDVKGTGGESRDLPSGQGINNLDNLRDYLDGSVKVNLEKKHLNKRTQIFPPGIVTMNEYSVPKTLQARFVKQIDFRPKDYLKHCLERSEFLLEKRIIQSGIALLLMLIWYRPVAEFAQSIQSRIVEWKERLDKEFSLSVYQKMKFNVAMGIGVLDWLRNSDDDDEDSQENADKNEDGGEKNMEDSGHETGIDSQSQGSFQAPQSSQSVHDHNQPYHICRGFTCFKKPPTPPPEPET

This experiment addresses Large T antigen (Simian virus 40) (UniProt P03070). Kind of experiment: TAg ATPase/helicase activity blockers – biochemical (AID 1903). The settings on record: SV40 large T antigen ATPase/helicase inhibition assay; at 20 µM; active compounds read high.
In general, inhibition refers to the relative decrease from the control value, in per cent. With `COc1ccc(OCc2cc(C(=O)NC3CCOCC3)no2)c2ccccc12`, the inhibition is 12%. Then `O=C1c2ccccc2C(=O)N1Cc1ccco1`, with 4.84%.

As for `O=C1C2C(C(=O)N1Cc1ccco1)C1C=CC2C12CC2` (configuration not stated), the inhibition is -1.46%. Regarding `O=C1CC(=O)N(Cc2cccs2)C(=O)N1`, the inhibition is 22.2%. For `COC(=O)C1=C(C)N(Cc2ccco2)C(=O)C1`, the inhibition was 23.9%. Turning to `COc1ccc(S(=O)(=O)N2CCCC(C(=O)N3CCOCC3)C2)cc1OC` (configuration not stated), the inhibition is 7.49%.

Turning to `CN(C)c1ccc(C(=O)N2CCN(c3cc(C(F)(F)F)nc4ccccc34)CC2)cc1`, the inhibition is 16.5%. Then `Cc1ccc(Cc2c(C)nc3nc(SCC(=O)NCCCN4CCCC4)nn3c2C)cc1`, with 9.31%; and `O=C1C(=O)N(Cc2cccnc2)C(c2ccc(Br)cc2)/C1=C(\O)c1ccc2c(c1)OCCO2` (configuration not stated), with 8.89%. The value for `CN(C)c1ncc(/C=C2/C(=O)NC(=S)N(C3CCCCC3)C2=O)cn1` was 10.9%; that for `O=C1/C(=C/c2cccs2)NC(=S)N1C1CC1` was 9.13%.

Turning to `CN(C)c1ccc(/C=C/c2cc[n+](C)cc2)cc1`, the inhibition is 7.41%. The value for `CN(C)c1ccc(/C=C/c2ccncc2)cc1` was 25.2%. Then `Cn1c(CCc2nc3ccccc3[nH]2)n[nH]c1=S`, with 9.76%; and `CC(=O)NC1(c2ccccc2)CCN(C(=O)N2CCOCC2)CC1`, with 4.59%; and `Cc1c(NS(=O)(=O)c2ccccc2F)c(=O)n(-c2ccccc2)n1C`, with 3.58%. The value for `O=C(Nc1ccc2c(c1)CCC2)c1cccc(OC(F)F)c1` was 15.1%. On to `CC(=O)Nc1ccc(NC(=O)CS(=O)(=O)c2cn(CC(=O)N3CCC(C)CC3)c3ccccc23)cc1`, for which the inhibition is 21.1%.

In the case of `NC(=S)N/N=C/c1coc2c(ccc3ccccc32)c1=O`, the inhibition is 10.7%. The value for `O=Cc1coc2ccc3ccccc3c2c1=O` was 12.7%; that for `CC(C)Cn1c(=O)c2c(nc3n2CC(C)CN3Cc2ccccc2)n(C)c1=O` (configuration not stated) was 9.7%. As for `Cc1cc(C)n(-c2nc3ccccc3c(=O)n2OCC(=O)Nc2c(C)cccc2C)n1`, the inhibition is 1.06%. Then `O=C1c2cccnc2C(=O)N1Cc1ccc(S(=O)(=O)N2CCN(c3ccccc3)CC2)cc1`, with -3.05%. Then `CCc1ccccc1NC(=O)C1CCCN(c2ncnc3onc(-c4ccc(F)cc4)c23)C1` (configuration not stated), with 4.3%. The value for `COc1ccc(NC2CCCN(Cc3cccc4cnccc34)C2)cc1` (configuration not stated) was 30.9%.

As for `COc1ccc(NC2CCCN(C(=O)CCc3ccncc3)C2)cc1OC` (configuration not stated), the inhibition is 35.9%.

With `COc1cc(/C=C2\SC(c3ccccc3)=NC2=O)cc(Cl)c1O`, the inhibition was 33.2%. Take `COc1ccc(Br)cc1/C=C/C(=O)NC(=S)Nc1ccc(Cl)c(C(=O)O)c1`: the inhibition was 25.5%. Then `CC(=O)Nc1ccc2oc(-c3cc(F)c(F)cc3Cl)nc2c1`, with 0.785%. As for `CCOC(=O)/C=C1\Nc2ccccc2OC1=O`, the inhibition is 28.2%.

Regarding `Cc1ccc2c(c1)NC(=O)C(CC(=O)O)O2` (configuration not stated), the inhibition was 3.98%. Then `CCCN(CCC)S(=O)(=O)c1ccc(NC(=O)C2CCCO2)cc1` (configuration not stated), with 3.88%; and `N/C(COc1ccc(C(=O)O)cc1)=N\O`, with 0.11%; and `COc1ccc(CCNc2c3ccccc3nc3ccccc23)cc1OC`, with 11.5%. Then `OCCNc1c2ccccc2nc2ccccc12`, with 12.6%; and `CCN(CC)CCN1C(=O)C(O)=C(C(=O)c2cc3ccccc3o2)C1c1cccnc1` (configuration not stated), with 2.07%. The value for `CCN(CC)CCN1C(=O)C(O)=C(C(=O)c2sc(C)nc2C)C1c1cccnc1` (configuration not stated) was 2.43%; that for `O=C(O)CC(NS(=O)(=O)c1cccc2nsnc12)c1ccc(F)cc1` (configuration not stated) was 0.56%.

Turning to `O=c1[nH]n(-c2ccccc2)c(=O)c2ccccc12`, the inhibition was 3.85%.

On to `O=c1c2ccccc2c2ccccc2c(=O)n1-c1ccccc1`, for which the inhibition was 4.04%. The value for `COc1cccc(C(=O)Nc2cc(OC)ccc2NC(=O)c2ccco2)c1` was 17.6%; that for `NCCN=C1NS(=O)(=O)c2ccccc21` was 7.44%. As for `Nc1ccc2c(c1)C(=O)C(=O)c1ccccc1-2`, the inhibition is 15.6%. The value for `CC(=O)Nc1ccc(S(=O)(=O)Nc2nc3ccccc3nc2Nc2ccccc2)cc1` was 1.54%. On to `CC(=O)Nc1ccc(S(=O)(=O)Nc2nc3ccccc3nc2Nc2ccc(S(N)(=O)=O)cc2)cc1`, for which the inhibition was 6.12%.

As to `COc1ccc(Nc2nc3ccccc3nc2NS(=O)(=O)c2ccc(NC(C)=O)cc2)cc1`, the inhibition is 12.8%.

Regarding `CC(=O)Nc1ccc(Nc2nc3ccccc3nc2NS(=O)(=O)c2ccccc2)cc1`, the inhibition is 23.5%. On to `Cn1c(=O)c(C(=O)c2ccc(S(C)(=O)=O)c(Cl)c2Cl)c(O)c2ccccc21`, for which the inhibition was 17%. As for `Cn1cc(C(=O)NCCO)c(=O)c2ccccc21`, the inhibition is -1.83%. The value for `O=C(CSc1nnc(-c2ccccc2)n1CC1CCCO1)N1CCCC1` (configuration not stated) was 12.8%; that for `Cc1nnc2ccc(-c3cccc(NS(=O)(=O)c4ccccc4Cl)c3)nn12` was 10.3%. On to `CSc1ccccc1N=Cc1nc(-c2ccccc2)oc1O`, for which the inhibition was 8.02%.

As for `Cc1cccc(NCC(=O)c2c(N)n(C)c(=O)n(C)c2=O)c1C`, the inhibition is 4.72%.

Regarding `COC(=O)CN1C(c2cccc(Cl)c2)=Nc2ccc(Cl)cc2C1c1ccccc1` (configuration not stated), the inhibition was 7.04%. Then `COc1cc(/C=N/n2c(C3CCCCC3)n[nH]c2=S)ccc1O`, with 21%. In the case of `COc1cc(/C=N/n2c(C3CCCCC3)n[nH]c2=S)cc(OC)c1O`, the inhibition is 10.8%. Then `COc1cccc(/C=N/n2c(-c3cc(C)[nH]n3)n[nH]c2=S)c1OC`, with 26.8%; and `COc1cc(/C=N/n2c(-c3cc(C)[nH]n3)n[nH]c2=S)cc(OC)c1O`, with 24.5%; and `COc1ccc(/C=N/n2c(-c3n[nH]c4c3CCC4)n[nH]c2=S)cc1OC`, with 23.9%. Then `COc1cccc(/C=N/n2c(SC)nnc2-c2ccccc2)c1O`, with 26.3%; and `COc1ccc(CCNC(=O)CN(C)S(=O)(=O)c2ccc(Br)s2)cc1OC`, with -4.17%.

With `Cc1c(Cc2ccccc2)c(=O)oc2c(C)c(OCc3nn[nH]n3)ccc12`, the inhibition is 11.2%.

As for `CCN1CCc2c(OCC(=O)Nc3ccc4c(c3)OCCO4)cccc2C1=O`, the inhibition is 1.06%. The value for `Cc1cc(C)c(S(=O)(=O)c2ccc(Cl)cc2)c(=O)[nH]1` was 7.48%; that for `CCOc1ccc(-c2[nH]nc3c2C(c2ccc4c(c2)OCO4)C(C#N)=C(N)O3)cc1OC` (configuration not stated) was 17%.

With `O=C(CN(c1ccccc1Cl)S(=O)(=O)c1ccccc1)N/N=C/c1ccccc1C(=O)O`, the inhibition is 9.75%.

As for `CC(=O)N1CCN(CC(=O)Nc2sccc2C#N)CC1`, the inhibition was 4.43%. The value for `CCOc1ccccc1NC(=O)C1CC2CCCC(C1)C2=O` (configuration not stated) was 14.6%. Then `CCc1ccccc1NC(=O)Cn1c(=O)n(-c2ccc(CC(=O)NCC3CCCO3)cc2)c(=O)c2ccccc21` (configuration not stated), with 23.2%.

With `O=c1cc(-c2ccc([N+](=O)[O-])cc2)c2ccc(O)cc2o1`, the inhibition was 9.32%. Then `CN(C)Cc1c(O)ccc2c(=O)c(-c3ccc(Cl)cc3)coc12`, with 2.49%; and `COc1ccc(-n2cnnc2SCCC#N)cc1`, with 2.92%. Then `COc1cc(CNc2ccc(N3CCOCC3)c(C(=O)O)c2)ccc1OCC(N)=O`, with 14%; and `COc1cc(CNCCCN2CCOCC2)ccc1OCC(=O)NC(C)(C)C`, with -1.04%; and `CCOc1cc(CNc2ccc3c(c2)OCCO3)cc(Br)c1OCC(N)=O`, with 32.4%.

As for `COc1cc(CNC(C)(C)C)ccc1OCC(=O)NC(C)(C)C`, the inhibition was 12.2%. As to `CCOc1cc(CNc2ccc(N3CCCCC3)cc2)cc(Br)c1OCC(=O)NC(C)(C)C`, the inhibition was 19.5%. With `COc1cc(CNCCN2CCOCC2)ccc1OCC(=O)NC(C)(C)C`, the inhibition was 3.18%. Then `O=C(c1cc2ccccc2o1)n1nnc2ccccc21`, with 3.13%. The value for `CC(C)(C)NS(=O)(=O)c1cc(C(=O)Nc2sccc2C#N)ccc1Cl` was 8.52%; that for `COc1cc(NC(=O)C2CCCN(S(=O)(=O)c3ccc4c(c3)oc(=O)n4C)C2)cc(OC)c1` (configuration not stated) was 1.24%. The value for `O=C(O)CSCC(=O)N1CCN(c2nc3cc(Cl)ccc3s2)CC1` was 8.15%; that for `C=CCNC(=O)c1ccccc1NS(=O)(=O)c1ccccc1` was 4.06%.

As to `CCN(CC)CCNC(=O)c1cn(-c2ccccc2)nc1-c1cccs1`, the inhibition was 12.7%. The value for `c1ccc(-c2nc(-c3ccco3)cs2)nc1` was 23.7%; that for `Nc1nc(-c2ccc(-n3nncc3-c3ccco3)cc2)cs1` was 13.1%. The value for `c1coc(-c2nc3ccccc3nc2-c2ccco2)c1` was 50.2%; that for `c1coc(-c2nnc(-c3ccco3)nn2)c1` was 63.8%; that for `Oc1ccccc1-c1csc(-c2ccccc2)n1` was 6.78%.

Regarding `Cc1nc(-c2ccccc2)cs1`, the inhibition was 12.6%. For the compound `COc1ccc(-c2csc(-c3ccc(O)cc3)n2)cc1`, the inhibition was 21%. The value for `COc1ccc(-c2csc(C)n2)cc1OC` was 2.09%; that for `COc1ccc(-c2csc(C)n2)cc1Br` was 10.3%. Consider `COc1ccc(-c2csc(C)n2)cc1`, for which the inhibition was 13.6%. The value for `O=C1Nc2ccc(Br)cc2C1(O)c1ccc(F)cc1` (configuration not stated) was 5.56%; that for `COc1ccc(F)cc1C(=O)C1CCCN(Cc2c(C)n(C)n(-c3ccccc3)c2=O)C1` (configuration not stated) was 25.2%. Then `COc1ccc(C(=O)NC2CCCCC2)cc1S(=O)(=O)N1CCOCC1`, with 1.05%.
